Data from PubChem BioAssay (NCI).
Several values for one entry are separate records, joined by “and”; a condition that tells them apart may be missing. Equal values may be shown once. About 79,000 compounds went through this panel and 15% of them were active in at least one assay; those are over-represented in the sample as a whole. Activity calls are given as the source filed them. Cut-off read from the data, not from the text of the source: active = growth inhibition above about 70%; inactive = the rest.

Tests used:
[1] = NCI Yeast Anticancer Drug Screen. Data for the mlh1 rad18 strain (AID 175); conditions: S. cerevisiae mlh1 rad18 strain growth inhibition, active compounds read high
Outline: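 Inhibition values reflect reduced growth of mutant yeast versus vehicle-treated controls following compound exposure; the mutations affect DNA damage repair.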

[2] = NCI Yeast Anticancer Drug Screen. Data for the wt1 strain (AID 149);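 note: 0% = growth of vehicle-treated wt1 cultures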; conditions: S. cerevisiae wt1 strain (SPY 50644) growth inhibition, active compounds read high
Outline: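 wt1 yeast, compound-treated; % growth inhibition vs vehicle control.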

[3] = NCI Yeast Anticancer Drug Screen. Data for the rad50EPP+ strain (AID 151);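 note: 0% = growth of vehicle-treated control cultures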; conditions: S. cerevisiae rad50 mutant strain, active compounds read high
Outline: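 Genetically defined yeast (rad50EPP+, DNA damage repair alteration) is grown with compound, and inhibition of growth is expressed relative to vehicle-treated controls.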

[4] = NCI Yeast Anticancer Drug Screen. Data for the mgt1 strain (AID 153); conditions: S. cerevisiae mgt1 mutant growth inhibition, active compounds read high
Outline: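 In the mgt1 strain, test compounds were added and growth inhibition was determined relative to vehicle-treated controls.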

[5] = NCI Yeast Anticancer Drug Screen. Data for the mec2-1 strain (AID 157); conditions: S. cerevisiae mec2-1 strain, active compounds read high
Outline: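 Each compound was tested on mec2-1 yeast, a strain altered in DNA damage repair or cell cycle control. Growth inhibition is reported relative to vehicle.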

[6] = NCI Yeast Anticancer Drug Screen. Data for the rad14 strain (AID 159);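 note: 0% = growth of vehicle-treated control cultures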; conditions: S. cerevisiae rad14 strain growth inhibition, active compounds read high
Outline: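 Test compounds were applied to a repair-deficient yeast strain. Its growth was then compared with that of cultures given vehicle alone, and inhibition was expressed relative to those controls.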

[7] = NCI Yeast Anticancer Drug Screen. Data for the sgs1 mgt1 strain (AID 161);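 note: 0% = growth of cultures given vehicle only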; conditions: S. cerevisiae sgs1 mgt1 strain, active compounds read high
Outline: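 Read-out: growth inhibition vs vehicle controls. Cells: mutant yeast strain deficient in DNA damage repair.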

[8] = NCI Yeast Anticancer Drug Screen. Data for the CLN2oe strain (AID 163);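 note: 0% = growth of vehicle-only control cultures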; conditions: S. cerevisiae CLN2oe strain, active compounds read high
Outline: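 First, the altered yeast strain was treated with each compound; second, its growth was measured; finally, inhibition was derived by comparison with vehicle controls.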

[9] = NCI Yeast Anticancer Drug Screen. Data for the cln2 rad14 strain (AID 165);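 note: 0% = growth equal to vehicle treated cultures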; conditions: S. cerevisiae cln2 rad14 strain, active compounds read high
Outline: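 Test compounds were added to cln2 rad14 yeast cultures; inhibition of growth was then determined by comparison with vehicle treatment.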

[10] = NCI Yeast Anticancer Drug Screen. Data for the bub3 strain (AID 167); conditions: S. cerevisiae bub3 mutant strain, active compounds read high
Outline: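 Yeast carrying a defined mutation is treated with each compound, and growth is compared with that of vehicle-exposed cells to give inhibition.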

[11] = NCI Yeast Anticancer Drug Screen. Data for the wt2 strain (AID 169);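 note: 0% = growth of vehicle-treated yeast cultures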; conditions: S. cerevisiae wt2 strain growth inhibition, active compounds read high
Outline: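 The panel's yeast strains carry defined changes in DNA repair or cell cycle genes. Each strain is grown with compound, and growth loss is scored relative to vehicle.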

[12] = NCI Yeast Anticancer Drug Screen. Data for the mlh1 strain (AID 171);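 note: 0% = growth of vehicle-treated control cultures of the same strain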; conditions: S. cerevisiae mlh1 strain growth inhibition, active compounds read high
Outline: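 Inhibition values reflect reduced yeast growth in the presence of compound, referenced to vehicle controls, using a strain chosen for its alteration in DNA repair or cell cycle control.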

[13] = NCI Yeast Anticancer Drug Screen. Data for the sgs1 strain (AID 173);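 note: 0% = growth of vehicle-only control cultures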; conditions: S. cerevisiae sgs1 mutant, active compounds read high
Outline: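 Vehicle-treated cultures served as reference for growth inhibition of a yeast strain altered in DNA damage repair or cell cycle control after compound exposure.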

[14] = NCI Yeast Anticancer Drug Screen. Data for the rad18 strain (AID 177); conditions: S. cerevisiae rad18 mutant growth inhibition, active compounds read high
Outline: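 Steps: expose repair-mutant yeast to compound; measure growth; express as inhibition relative to vehicle control.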

[15] = NCI Yeast Anticancer Drug Screen. Data for the rad50 strain (AID 155);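 note: 0% = growth of vehicle-only cultures of the same strain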; conditions: S. cerevisiae rad50 strain growth inhibition, active compounds read high
Outline: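 Genetically altered yeast (DNA repair pathway); compound treatment; growth inhibition vs vehicle ctrl.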

[16] = at 50.0 µM (retest, dose inferred, filed as 5.0)
[17] = at 5.0 µM (retest, dose inferred, filed as 0.5)

Measured: growth inhibition

COc1ccc2[nH]c3c(C)c4cc[n+](C)cc4c(C)c3c2c1
inactive: [1]; [16] 52% and 32% | [1]; at 50.0 µM 56.5%

N=C(N)c1ccc(N=Nc2c(O)ccc3c2[nH]c2ccccc23)cc1
active: [2]; at 33.0 µM 95% | [2]; at 100.0 µM 97% | [3]; at 33.0 µM 87% | [3]; at 100.0 µM 95% | [4]; at 33.0 µM 95% | [4]; at 100.0 µM 95% | [5]; at 33.0 µM 95% | [5]; [16] 96% | [5]; at 50.0 µM 98.2% | [5]; at 100.0 µM 97% | [6]; at 11.0 µM 90% | [6]; at 33.0 µM 96% | [6]; at 100.0 µM 97% | [7]; [16] 97% | [7]; at 50.0 µM 96.8% | [8]; at 33.0 µM 93% | [8]; at 100.0 µM 94% | [9]; [16] 95% | [9]; at 50.0 µM 95.9% | [10]; at 11.0 µM 79% | [10]; at 33.0 µM 95% | [10]; [16] 97% | [10]; at 50.0 µM 98.2% | [10]; at 100.0 µM 93% | [11]; at 11.0 µM 84% | [11]; at 33.0 µM 95% | [11]; at 100.0 µM 97% | [12]; at 11.0 µM 71% | [12]; at 33.0 µM 92% | [12]; at 100.0 µM 96% | [13]; at 11.0 µM 92% | [13]; at 33.0 µM 96% | [13]; at 100.0 µM 96% | [1]; [16] 98% | [1]; at 50.0 µM 98.3% | [14]; at 11.0 µM 93% | [14]; at 33.0 µM 96% | [14]; at 100.0 µM 95%
inactive: [2]; at 1.2 µM -2% | [2]; at 3.7 µM -1% | [2]; at 11.0 µM 69% | [3]; at 1.2 µM 8% | [3]; at 3.7 µM 36% | [3]; at 11.0 µM 57% | [4]; at 1.2 µM -2% | [4]; at 3.7 µM 2% | [4]; at 11.0 µM 64% | [5]; at 1.2 µM -3% | [5]; at 3.7 µM -1% | [5]; [17] 15% | [5]; at 11.0 µM 68% | [6]; at 1.2 µM -1% | [6]; at 3.7 µM 3% | [7]; [17] 17% | [8]; at 1.2 µM -3% | [8]; at 3.7 µM 5% | [8]; at 11.0 µM 41% | [9]; [17] -24% | [10]; at 1.2 µM -4% | [10]; at 3.7 µM -3% | [10]; [17] 19% | [11]; at 1.2 µM -3% | [11]; at 3.7 µM 5% | [12]; at 1.2 µM 1% | [12]; at 3.7 µM 2% | [13]; at 1.2 µM 0% | [13]; at 3.7 µM 21% | [1]; [17] 24% | [14]; at 1.2 µM -10% | [14]; at 3.7 µM 11%

CN(C)N1C(=O)SCC(c2ccccc2)(c2ccccc2)C1=O
inactive: [2]; at 1.2 µM -4% | [2]; at 3.7 µM -4% | [2]; at 11.0 µM -3% | [2]; at 33.0 µM 6% | [2]; at 100.0 µM 16% | [3]; at 1.2 µM -2% | [3]; at 3.7 µM 2% | [3]; at 11.0 µM -32% | [3]; at 33.0 µM 4% | [3]; at 100.0 µM 7% | [15]; at 1.2 µM 4% | [15]; at 3.7 µM 7% | [15]; [17] -10% | [15]; at 11.0 µM 8% | [15]; at 33.0 µM 30% | [15]; [16] 61% | [15]; at 50.0 µM 64.8% | [15]; at 100.0 µM 50% | [5]; at 1.2 µM 1% | [5]; at 3.7 µM 1% | [5]; [17] 9% | [5]; at 11.0 µM 2% | [5]; at 33.0 µM 9% | [5]; [16] 43% | [5]; at 50.0 µM 10.2% | [5]; at 100.0 µM 27% | [6]; at 1.2 µM 1% | [6]; at 3.7 µM -3% | [6]; at 11.0 µM -4% | [6]; at 33.0 µM -15% | [6]; at 100.0 µM -19% | [7]; [17] 11% | [7]; [16] 43% | [7]; at 50.0 µM 15.4% | [8]; at 1.2 µM -2% | [8]; at 3.7 µM 7% | [8]; at 11.0 µM 2% | [8]; at 33.0 µM 1% | [8]; at 100.0 µM 2% | [9]; [17] -26% | [9]; [16] 3% | [9]; at 50.0 µM 6.9% | [10]; at 1.2 µM -2% | [10]; at 3.7 µM -1% | [10]; [17] 12% | [10]; at 11.0 µM 12% | [10]; at 33.0 µM 17% | [10]; [16] 60% | [10]; at 50.0 µM 21.6% | [10]; at 100.0 µM 23% | [11]; at 1.2 µM -2% | [11]; at 3.7 µM -3% | [11]; at 11.0 µM -1% | [11]; at 33.0 µM 4% | [11]; at 100.0 µM 11% | [12]; at 1.2 µM -1% | [12]; at 3.7 µM 1% | [12]; at 11.0 µM 1% | [12]; at 33.0 µM 12% | [12]; at 100.0 µM -10% | [13]; at 1.2 µM -1% | [13]; at 3.7 µM 1% | [13]; at 11.0 µM 4% | [13]; at 33.0 µM 20% | [13]; at 100.0 µM 34% | [1]; [17] 12% | [1]; [16] 29% | [1]; at 50.0 µM 47% | [14]; at 1.2 µM 6% | [14]; at 3.7 µM 5% | [14]; at 11.0 µM 26% | [14]; at 33.0 µM 59%
active: [14]; at 100.0 µM 75%
